# Measurements from PubChem BioAssay AID504727 (Broad Institute, 2011).
# Activity calls are given as the source filed them.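 Rule for the calls: active = fitted half-maximal concentration AC50 at or below ten times the highest valid tested dose, with signal falling as DNA is displaced (actives reach about 34 µM in these data); inconclusive = flat fit at moderate signal loss, or poor fit quality; inactive = the rest, including signal rising instead of falling.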
# Experiment: DNA intercalators displacing acridine orange, dose response, artefact control for KSHV LANA DNA-binding inhibitor project, biochemical, fluorescence polarization, cherry-picked samples, set 2 (AID 504727)
# Conditions: AC50: Acridine orange-DNA displacement; series mostly up to 35 µM
row,Structure (SMILES),AC50
1,Cc1cc(C)nc(SCC(=O)N/N=C/c2cc(C)n(-c3ccccc3C)c2C)n1,inactive
2,COc1cc(-c2ccc(Nc3ccccc3C(=O)O)c(OC)c2)ccc1Nc1ccccc1C(=O)O,inactive
3,O=C(O)C1C2C=CC(CC2)C1C(=O)O (stereo not drawn),inactive
4,Fc1ccc(-c2cc(C(F)(F)F)nc(-n3cc(Cl)cn3)n2)cc1,inactive
5,O=C1c2ccccc2C(=O)C1c1ccccn1,inactive
6,Nc1nc(SCC(=O)N2CCCCC2)[nH]c(=O)c1NC(=O)c1cccs1,inactive
7,COc1cccc2c1C(=O)c1c(O)c3c(c(O)c1C2=O)C[C@@](O)(C(C)=O)C[C@@H]3O[C@H]1C[C@H](N)[C@H](O)[C@H](C)O1,1.89 µM (active)
8,CN(C)c1ccc(/C=C/C(=O)c2ccc(O)cc2)cc1[N+](=O)[O-],inactive
9,CC(C)N(C(=S)Nc1cccnc1)c1ccccc1,inactive
10,Cc1nc2ccccc2n2c(O)c(CC(=O)O)cc12,10.2 µM (active)
11,COc1cc2c(cc1OC)-c1cc3ccc4c(c3c[n+]1CC2)OCO4,32.2 µM (active)
12,CCn1c(-c2ccc([N+](=O)[O-])cc2)n[nH]c1=S,inactive
13,CC1CC(C)(C)NC(=S)N1CC(=O)N(C)Cc1ccccc1 (stereo not drawn),inactive
14,Cc1cc(C)c2c(c1)NC(C(=O)O)C1CC=CC21 (stereo not drawn),inactive
15,O=C1c2cccc3c(N4CCCCC4)ccc(c23)C(=O)N1c1cccc(O)c1,inactive
16,O=c1[nH][nH]cc1C=Nc1ccc(Cl)cc1Cl,inactive
17,COc1cccc(OC)c1C(=O)Nc1cc(C)on1,inactive
18,Cc1ccc(NC(=O)CN(C)C(=O)c2nn(C)c(=O)c3ccccc23)cc1,inactive
19,O=C(NC1CCCCC1)c1cc([N+](=O)[O-])ccc1N1CCOCC1,inactive

row,Structure (SMILES),AC50
1,O=C(Nc1ccc(Br)cn1)c1cccc2ccccc12,inactive
2,N=C1/C(=C\c2ccc(Br)o2)C(=O)N=C2SC(CC(=O)N3CCOCC3)=NN12,inactive
3,COC(=O)c1ccc(OCC(O)CN2CCC(C)CC2)cc1 (stereo not drawn),inactive
4,NC(=S)COc1ccccc1,inactive
5,CCN(C(=O)COC(=O)CNS(=O)(=O)c1ccc(SC)c([N+](=O)[O-])c1)C1CCCCC1,inactive
6,CCN(CC)C(=S)SC1CCCCN(C(=O)c2ccccc2)C1=O (stereo not drawn),inactive
7,O=C(O)c1ccccc1C1=Nc2ccc(O)cc2Oc2cc(O)ccc21,13.4 µM (active)
8,O=C1C=C(c2ccoc2)N2CCC[C@H]2C1,inactive
9,COc1c2c(nc3occc13)C(CCC(C)(C)O)(OC)C(O)CC2 (stereo not drawn),inactive
10,Cc1ccc(C(=O)CCC(=O)Nc2ncccc2C)cc1,inactive
11,Nc1cccc2cc(S(=O)(=O)O)ccc12,inactive
12,CCCc1nnc(NC(=O)CCC(=O)NCc2ccc(OC)cc2)s1,inactive
13,Cn1c(N)c(C(=O)COC(=O)c2ccc(Cl)c(S(=O)(=O)N3CCCC3)c2)c(=O)n(C)c1=O,inactive
14,Cc1[nH][nH]c(=O)c1C(c1ccc(-c2ccc(Cl)c(C(=O)O)c2)o1)c1c(C)[nH][nH]c1=O,inactive
15,O=C(COC(=O)c1ccc([N+](=O)[O-])o1)NCCCc1ccccc1,inactive
16,Cc1cc(NC(=O)CCC(=O)N(CCC(C)C)C(C(=O)NC2CCCC2)c2cccnc2)no1 (stereo not drawn),inactive
17,CCN(CC(=O)NCc1cccs1)C(=O)c1ccc(S(=O)(=O)Nc2ccccc2C)cc1,inactive
18,Nc1ccc(-c2c3ccc(=O)cc-3oc3cc(O)ccc23)cc1C(=O)O,1.07 µM (active)
19,O=C(CSc1cccc2cccnc12)N/N=C/c1ccc(O)cc1,inactive
